# Compounds with a hit are over-represented: about 2% of the library has one in this group of screens.
# A3A deaminase – human APOBEC3A DNA deaminase inhibition; hit rate 0.41% among 330,000; inhibition, % at 20 µM; recombinant A3A, FAM/TAMRA ssDNA deamination fluorescence; P31941;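 active means at least 40% inhibition at 20 µM here, with at most 30% in a related deaminase screen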;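 further: plate controls were A3A with DMSO for no effect and wells lacking A3A enzyme for full effect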
# A3G deaminase – blocks human APOBEC3G single-stranded DNA deamination; Q9HC16; recombinant A3G, ssDNA deamination FAM/TAMRA fluorescence; inhibition, % at 20 µM; hit rate 0.28% among 330,000; AID 493012;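 active means inhibition of at least 40% at 20 µM, with no more than 30% in the related APOBEC3A deaminase screen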;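 further: plate controls were DMSO wells with A3G for no effect and wells lacking A3G enzyme for full effect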
# NPR1 activator – GC-A (human) enzyme activation. hit rate 0.14% among 370,000. HEK293 GC-A cells, cGMP TR-FRET, EC30 ANP; 0% at EC30 ANP, 100% saturating ANP. P16066. activation, % at 10 µM; in the data active means activation above about 40%
# Neddyl block – inhibitors of human cullin neddylation; P61081+Q13564; TR-FRET cullin neddylation, biochemical; inhibition, % at 25 µM; hit rate 0.58% among 360,000; in the data active means inhibition above about 36%
# GC-B act – GC-B (human) receptor activation; HEK293-GC-B cells, CNP EC30, cGMP TR-FRET; 0% at EC30 CNP, 100% saturating CNP; hit rate 0.11% among 370,000; P20594; AID 1920062; activation, % at 10 µM;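 active means activation at 10 µM reaching about 35% in either raw or pattern-adjusted values, limit read from the data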
# Target sequence (P20594 whole entry, looked up): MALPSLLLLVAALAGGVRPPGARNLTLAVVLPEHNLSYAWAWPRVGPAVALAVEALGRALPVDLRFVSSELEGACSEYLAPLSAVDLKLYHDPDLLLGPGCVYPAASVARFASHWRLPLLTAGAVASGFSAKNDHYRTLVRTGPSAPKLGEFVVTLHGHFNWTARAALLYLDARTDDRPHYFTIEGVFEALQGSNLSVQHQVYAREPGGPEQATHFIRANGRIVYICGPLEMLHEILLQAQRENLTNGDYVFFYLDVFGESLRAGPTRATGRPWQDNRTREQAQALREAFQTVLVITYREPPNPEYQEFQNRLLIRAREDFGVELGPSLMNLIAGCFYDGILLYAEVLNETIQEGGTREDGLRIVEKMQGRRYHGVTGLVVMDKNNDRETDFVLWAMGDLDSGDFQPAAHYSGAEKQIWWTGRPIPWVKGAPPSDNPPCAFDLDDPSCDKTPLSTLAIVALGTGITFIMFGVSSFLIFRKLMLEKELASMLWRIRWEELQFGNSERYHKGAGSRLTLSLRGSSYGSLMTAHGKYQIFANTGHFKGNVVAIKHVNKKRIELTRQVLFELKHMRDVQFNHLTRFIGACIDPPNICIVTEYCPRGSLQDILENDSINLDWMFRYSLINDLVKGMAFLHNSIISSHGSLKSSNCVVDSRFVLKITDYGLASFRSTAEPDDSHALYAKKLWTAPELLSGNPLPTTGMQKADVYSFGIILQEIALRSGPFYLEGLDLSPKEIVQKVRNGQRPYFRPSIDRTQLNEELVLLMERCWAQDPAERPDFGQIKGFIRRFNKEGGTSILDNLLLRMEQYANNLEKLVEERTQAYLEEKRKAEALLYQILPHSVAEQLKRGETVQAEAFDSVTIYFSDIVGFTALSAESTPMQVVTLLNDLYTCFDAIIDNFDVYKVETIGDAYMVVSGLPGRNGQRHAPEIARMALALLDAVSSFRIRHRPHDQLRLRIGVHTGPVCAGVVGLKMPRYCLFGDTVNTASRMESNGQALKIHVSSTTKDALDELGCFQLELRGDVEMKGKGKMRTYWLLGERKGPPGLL
# PfGluPho inh – PfG6PD (Plasmodium falciparum) enzyme inhibition; PfGluPho enzyme, NADPH resazurin-diaphorase fluorescence; inhibition, % at 20 µM; hit rate 0.78% among 350,000;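 active means inhibition reaching at least a set limit at 20 µM in the primary screen, cut at about 59% in these data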;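 further: 0% = DMSO wells with substrate and 100% = DMSO wells lacking glucose-6-phosphate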
# PfGluPho conf – confirmation of Plasmodium falciparum G6PD inhibitors; shares compounds with PfGluPho inh; recombinant PfGluPho, NADPH-diaphorase-resazurin fluorescence; inhibition, % at 20 µM; hit rate 34% among 2,400;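 active means inhibition of at least 50% at 20 µM in any single replicate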;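 further: 0% = DMSO with substrate and 100% = DMSO lacking glucose-6-phosphate substrate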
# Diaph ctr 10uM – diaphorase inhibition or oxidation at 10 uM NADPH; hit rate 39% among 820; inhibition, % at 20 µM; shares compounds with PfGluPho inh; diaphorase-coupled resazurin reduction, fluorescence, NADPH 10 uM;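 active means average inhibition reaching 50% or more with the compound at 20 µM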;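 further: resorufin red fluorescence formed as diaphorase reduces resazurin using NADPH; 0% = DMSO with enzyme and 100% = DMSO without enzyme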
# Diaph ctr 30uM – inhibits diaphorase or oxidizes, flagging false PfG6PD hits. AID 504863. shares compounds with PfGluPho inh. Diaphorase/resazurin coupled assay, resorufin fluorescence, 30 uM NADPH. hit rate 29% among 820. inhibition, % at 20 µM;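 active means inhibition averaging 50% or more, tested at 20 µM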;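 further: 0% = DMSO with enzyme and 100% = DMSO wells lacking diaphorase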
# * = called active by the depositor; x = no result shown.
SMILES,A3A deaminase,A3G deaminase,NPR1 activator,Neddyl block,GC-B act,PfGluPho inh,PfGluPho conf,Diaph ctr 10uM,Diaph ctr 30uM
COc1ccc(-c2cn3cc(C)ccc3n2)cc1F,-5.8,-10.2,-2.7,x,-3.1,107.0*,73.0*,64.4*,54.1*
Cc1ccc(/C=C/C(=O)NCc2ccc(S(N)(=O)=O)cc2)o1,x,x,3.6,5.0,-1.6,67.8*,58.4*,-18.7,-2.5
COC(=O)[C@]12C[C@H](CC(=O)NCc3ccccc3)C(=O)N(Cc3cccc4ccccc34)C1=C[C@H](COCc1ccccc1)O[C@@H]2C,x,x,-2.3,x,3.8,x,x,x,x
C=CCN1[C@H](Cc2ccccc2)COc2cc(N3CCSCC3)ccc2S1(=O)=O,x,x,1.2,x,3.7,x,x,x,x
COC(=O)[C@]12C[C@H](CC(=O)N3CCOCC3)C(=O)N(CCc3ccc(OC)c(OC)c3)C1=C[C@H](C1CCCC1)O[C@@H]2C,x,x,-3.4,x,7.3,x,x,x,x
S=C(NN=Cc1ccccn1)N(Cc1ccccn1)Cc1ccccn1,x,x,3.0,11.4,0.1,79.5*,55.3*,-8.6,-1.2
CCCCOCCCNC(=O)C[C@H]1C(=O)N(Cc2ccc(OC)cc2)C2=CCCC[C@@]21C(=O)OCC,x,x,1.6,x,0.7,x,x,x,x
COc1ccc(-n2cc(COC(=O)NCCc3c[nH]c4ccccc34)nn2)cc1,x,x,-2.4,x,2.4,x,x,x,x
COC(=O)[C@]12C[C@H](CC(=O)NCc3ccc(OC)c(OC)c3)C(=O)N(Cc3ccccc3)C1=C[C@H](C(C)(C)C)O[C@@H]2C,x,x,-9.5,x,-11.3,x,x,x,x
CCOC(=O)C1=C(C)N(C)C(=O)NC1c1cc2c(cc1[N+](=O)[O-])OCO2 (stereo unspecified),16.4,14.0,-6.9,x,-6.9,70.5*,-20.3,x,x
CCc1ccc2nc(NC(=O)c3ccc(N4C(=O)CCC4=O)cc3)sc2c1,-3.1,-6.0,27.1,-129.2,-4.3,-0.4,x,x,x
CCOC(=O)c1c(CSCc2ccccc2)oc2ccc(O)c(CN(C)C)c12,-2.7,-6.2,-17.8,5.6,-12.2,59.3*,40.1,x,x
CCOc1ccc(-n2c(N)c(C(=O)N3CCN(C)CC3)sc2=S)cc1,-3.1,-1.7,4.1,-20.4,1.2,1.2,x,x,x
CCOc1ccc2ccccc2c1/C=N/NC(=O)c1ccncc1,-3.1,-2.4,-11.5,-10.5,-4.5,72.3*,66.4*,60.8*,47.0
O=C(NCCN1CCC(Cc2ccccc2)CC1)C1CCCN(S(=O)(=O)c2ccc([N+](=O)[O-])cc2)C1 (stereo unspecified),x,x,-3.1,x,-5.3,x,x,x,x
CCn1c(SCc2nc3scc(-c4ccccc4)c3c(=O)[nH]2)nnc1-c1cccs1,-0.8,-7.3,0.1,2.2,-3.0,46.8,49.0*,48.6,43.4
Cc1cccn2c(=O)c3cc(C(=O)NC4CCCC4)c(=N)n(Cc4ccc(F)cc4)c3nc12,-5.4,-5.5,9.1,x,10.7,63.5*,-9.7,x,x
Cc1ccc2nc3sc(C(=O)N4CCOCC4)c(N)c3cc2c1,2.7,10.9,3.5,-1.1,-3.7,83.8*,52.2*,60.9*,39.7
CCOc1ccc2ccccc2c1/C=N/NC(=O)CC1(C)OCCCO1,-2.2,-10.9,-3.2,-4.2,-6.4,76.6*,57.4*,59.5*,55.4*
NC(=S)NN=Cc1nccc2c(N)cccc12,x,x,-6.7,-29.1,3.2,100.3*,48.7,x,x
CN(C)c1ccc2nc3ccc(=O)cc-3sc2c1,x,x,-114.2,-7.7,-32.6,78.3*,49.2*,24.0,28.5
Cc1cc(Nc2ccccc2C(=O)O)n2ncnc2n1,x,x,1.8,40.2*,-5.2,5.4,x,x,x
CCc1ccc(/C=C/C(=O)NC2=NCCS2)cc1,x,x,-0.7,x,-8.4,x,x,x,x
COC(=O)[C@]12C[C@H](CC(=O)N3CCN(C(=O)c4ccco4)CC3)C(=O)N(Cc3ccco3)C1=C[C@H](C(C)C)O[C@@H]2C1CC1,x,x,0.1,x,1.7,x,x,x,x
COc1ccc(OC)c(NC(=S)NCc2ccc(S(N)(=O)=O)cc2)c1,-0.4,1.2,0.4,3.4,2.2,13.3,x,x,x
SMILES,A3A deaminase,A3G deaminase,NPR1 activator,Neddyl block,GC-B act,PfGluPho inh,PfGluPho conf,Diaph ctr 10uM,Diaph ctr 30uM
COc1ccc(CCN2C(=O)CSC2=Nc2ccc(C(C)C)cc2)cc1OC,-1.2,-4.3,1.6,1.2,-3.6,47.5,-8.3,x,x
NC(=O)N/N=C/c1ccc(-c2ccc(S(=O)(=O)Nc3ncccn3)cc2)o1,1.0,-2.7,1.6,9.9,6.5,-7.6,x,x,x
CCOc1cc(C2CC(=O)N3CN(C4CCCCC4)CSC3=C2C#N)ccc1O (stereo unspecified),-1.2,-6.8,0.8,-31.5,1.4,76.2*,44.3,x,x
O=c1c2cn[nH]c2[nH]c(=S)n1-c1ccccc1,-14.4,-12.1,-0.3,4.4,5.8,59.5*,0.1,x,x
CCn1c(C)nc2cc(S(=O)(=O)C(F)F)ccc21,5.8,15.9,1.2,0.0,6.0,-6.8,x,x,x
CCSc1nnc(NC(=O)c2cccnc2)s1,3.0,2.2,0.9,2.5,5.6,41.3,x,x,x
CC(=O)Nc1ccc2c(c1)Cc1ccc(Cl)cc1-2,x,x,-8.0,-3.5,-4.1,-6.5,x,x,x
CC1(C)Nc2ccc(O)cc2-c2c1ssc2=S,-0.1,-5.2,3.0,-11.4,-6.5,72.0*,54.5*,0.2,9.7
C[C@H](O)[C@@H]1CN2CCc3c([nH]c4c(-c5ccccc5)cccc34)[C@@H]2C[C@@H]1N(C)C(=S)Nc1ccc(C#N)cc1,x,x,-2.0,x,-8.8,x,x,x,x
COc1ccc(C2CC(=O)N3CN(Cc4ccco4)CSC3=C2C#N)cc1 (stereo unspecified),-0.9,-2.7,1.2,-7.2,3.4,59.2*,7.0,x,x
C[C@@H]1CCN(C2CC2)S(=O)(=O)c2c(cccc2N2CC[C@@H](N(C)C)C2)O1,x,x,-0.1,x,2.9,x,x,x,x
Cc1ccc(C)c(NC(=S)Nc2cccc3cnccc23)c1,-0.6,2.1,-14.9,-24.6,2.4,101.0*,-2.0,x,x
O=C(Nc1nc2ncccn2c1-c1ccc(F)c(F)c1)C1CC1,x,x,2.6,x,1.8,x,x,x,x
c1ccc(OCCSc2nnc3sc4ccccc4n23)cc1,-7.8,-7.4,x,6.6,x,105.0*,97.5*,88.2*,73.8*
Cc1ccc2nc(C)cc(SCC(=O)N/N=C/c3ccco3)c2c1,-4.7,-5.8,-3.1,-71.8,-5.0,6.9,x,x,x
COc1cc(C2CC(=O)N3CN(Cc4ccco4)CSC3=C2C#N)ccc1OCc1ccccc1 (stereo unspecified),-1.7,2.8,4.8,-32.1,4.1,60.3*,4.2,x,x
O=C(Nc1ccc([N+](=O)[O-])cc1Cl)c1cc(Cl)ccc1O,1.7,-2.6,18.9,-36.4,14.7,93.6*,51.3*,40.8,30.9
